Assay outcomes (PubChem BioAssay)
A selection: hits, their analogues and other compounds. The true share with any hit is near 9%.
HTT cytoprotect: protects HTT-Q103 PC12 cells, measured by ATP | PC12 HTT-Q103 induced, cytoprotection, ATP luminescence, 40 h | Potency, µM (doses to about 56.4 µM), hits mostly activators | hit rate 0.14% among 230,000 | AID 1471; also: nearly all actives have a fitted effect of over 45% in size
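Compounds added alongside 100 nM tebufenozide, which induces toxic Q103 huntingtin exon 1-GFP in stable PC12 cells; surviving cells quantified by luminescent ATP measurement. Medium: phenol red-free DMEM, 5% equine and 5% calf serum.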
KinaseGlo FLuc: blocks Kinase-Glo luciferase, a counter-screen artifact. hit rate 0.28% among 200,000. Kinase-Glo luciferase, ATP luminescence, 8 min. AID 1379. Potency, µM (top dose mostly 38.3 µM), usual class: inhibitors. Q27757; also: nearly all actives have a fitted effect of over 60% in size
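Inhibition of Kinase-Glo luciferase light generation was assessed at 10 uM ATP in pH 7.2 imidazole buffer, with luminescence measured after eight minutes at ambient temperature.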
HPGD block: HPGD (human) dehydrogenase inhibition; purified HPGD, NADH fluorescence kinetic, PGE2 substrate; Potency, µM, most hits filed as inhibitors; hit rate 4.3% among 150,000; AID 894; active = well fitted inhibition curve with a large enough effect, not every such curve was filed as active; inconclusive = small, poorly fitted or top-dose-only effect, or another doubt; inactive = no such curve, though single readings can be large or run the other way
Target sequence (P15428 whole entry, looked up): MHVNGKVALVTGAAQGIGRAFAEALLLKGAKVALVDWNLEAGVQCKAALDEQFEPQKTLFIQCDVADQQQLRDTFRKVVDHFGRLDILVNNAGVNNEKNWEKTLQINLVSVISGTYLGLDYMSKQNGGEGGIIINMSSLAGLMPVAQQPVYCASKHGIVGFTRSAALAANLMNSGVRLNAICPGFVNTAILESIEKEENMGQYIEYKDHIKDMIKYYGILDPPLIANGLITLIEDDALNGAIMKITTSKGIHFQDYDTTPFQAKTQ
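NADH formation kinetics: reaction with 30 uM PGE2 and 1 mM NAD+ (final), 20 nM enzyme, Tris-HCl pH 8 with Tween 20, after 15 min compound preincubation at room temperature. Fluorescence change, last versus first of five reads.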
ALDH1A1 block: blocks purified human ALDH1A1 activity; P00352; Purified ALDH1A1, NADH fluorescence, propionaldehyde substrate; Potency, µM (series often up to 75.3 µM), hits mostly inhibitors; hit rate 7.3% among 220,000; AID 1030; active = well fitted inhibition curve with a large enough effect, not every such curve was filed as active; inconclusive = small, poorly fitted or top-dose-only effect, or another doubt; inactive = no such curve, though single readings can be large or run the other way
Target sequence (P00352 whole entry, looked up): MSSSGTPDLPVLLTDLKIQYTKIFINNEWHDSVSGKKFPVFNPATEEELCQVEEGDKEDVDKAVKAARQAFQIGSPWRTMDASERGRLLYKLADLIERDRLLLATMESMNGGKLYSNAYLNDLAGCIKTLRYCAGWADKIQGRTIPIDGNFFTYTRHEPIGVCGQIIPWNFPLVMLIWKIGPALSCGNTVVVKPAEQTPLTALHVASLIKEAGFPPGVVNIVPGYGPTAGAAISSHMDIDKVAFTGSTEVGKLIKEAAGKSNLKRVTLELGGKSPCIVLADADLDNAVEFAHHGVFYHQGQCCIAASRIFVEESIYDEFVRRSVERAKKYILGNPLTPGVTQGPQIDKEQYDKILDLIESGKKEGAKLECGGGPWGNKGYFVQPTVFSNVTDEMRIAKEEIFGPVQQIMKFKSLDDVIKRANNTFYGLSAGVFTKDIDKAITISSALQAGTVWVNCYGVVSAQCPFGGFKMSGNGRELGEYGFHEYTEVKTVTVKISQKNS
HTT aggregate: mutant huntingtin aggregation inhibition | PC12 HttQ103-GFP aggregates, Acumen cytometry, 40 h | Potency, µM (titrated, usually from 46.1 µM), hits mostly inhibitors | hit rate 1.1% among 220,000 | AID 1688; also: nearly all actives have a fitted effect of over 60% in size
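Aggregates are detected as GFP objects 1–25 µm with signal 6 STDEV over background in lysates of induced PC12 cells. These carry Huntingtin exon 1 with 103 glutamines fused to GFP under an ecdysone promoter; compounds titrated.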
LMNA splice mod: modulators of lamin A splicing. hit rate 0.01% among 200,000. Potency, µM (highest dose often 46.1 µM), most hits filed as inhibitors. AID 1487. HeLa LMNA splicing GFP/RFP minigene ratio, 48 h; active = well fitted inhibition curve with a large enough effect in the signal ratio, with a control signal flat, not every such curve was filed as active; inconclusive = small, poorly fitted or top-dose-only effect, or effect the other way, or a change in a side signal; the % refers to the signal ratio
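Read-out is the ratio of GFP to DsRed2 object intensity, acquired by 488 nm laser-scanning cytometry on HeLa lamin A-EGFP minigene reporter cells. Compound incubation 48 hrs at 37 °C in Opti-MEM with 2% FBS; DMSO 0.5% final.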
Large screens that a line does not name were inactive. Unless noted, calls follow the shape of the dose curve; as a rule, active = well fitted curve in the direction sought with a large enough effect; inconclusive = small, poorly fitted or top-dose-only effect, or another doubt; inactive = no such curve, though single readings can be large; an effect the other way counts as inactive or inconclusive.

CCOC(=O)n1c(=O)n(Cc2cccc(F)c2)c2ccccc21	LMNA splice mod inconclusive (no result: HPGD block)
C=CCNc1nnc(SC2CC(=O)N(c3ccc(OCCC)cc3)C2=O)s1 (configuration not stated)	HPGD block 14µM, ALDH1A1 block 0.56µM, LMNA splice mod inconclusive
COc1ccccc1-c1ccc(NC2CCCCC2)nn1	HPGD block 7.1µM
C=CCSC1=N/C(=C\C=C\c2ccco2)C(=O)S1	ALDH1A1 block 20µM
CCc1ccccc1NC(=O)COCc1cc(-c2ccco2)on1	none (no result: HTT cytoprotect, KinaseGlo FLuc, HPGD block, ALDH1A1 block, HTT aggregate)
COc1ccc(C2C(C(=O)N3CCN(c4ccccc4)CC3)c3ccccc3C(=O)N2C)cc1OC (configuration not stated)	ALDH1A1 block inconclusive
Cc1cccc(OCCn2nc(C(=O)O)c3ccccc3c2=O)c1	HPGD block 28µM
CC(C)CCn1c(CN2CCN(Cc3ccccc3)CC2)nc2c1c(=O)n(C)c(=O)n2C	ALDH1A1 block inconclusive
CSC1(SC2=NCCN2)SC2(NCCN2)S1	ALDH1A1 block 0.089µM (no result: HTT aggregate, LMNA splice mod)
CC1Cc2ccccc2N1C(=O)CSc1nnc(Cn2nnc3ccccc32)n1C (configuration not stated)	ALDH1A1 block 10µM, LMNA splice mod inconclusive
Cc1ccc(-c2nn(-c3ccccc3)cc2NC(=O)CCl)cc1	ALDH1A1 block 20µM, HTT aggregate inconclusive, LMNA splice mod inconclusive (no result: HPGD block)
CCOC(=O)c1cnc(-c2ccccc2)nc1N1CCOCC1	none (no result: HPGD block)
CCOC(=O)/C(C#N)=C\c1ccc(OC)c(OC)c1	ALDH1A1 block inconclusive, HTT aggregate inconclusive (no result: HPGD block)
CCC(C)[C@H](NC(=O)NC1CCCc2ccccc21)C(=O)OC (some centres not stated)	none (no result: KinaseGlo FLuc, HPGD block, ALDH1A1 block, LMNA splice mod)
CN(C)CCNC(=O)/C(=C/c1ccc(-c2cccc(Cl)c2)o1)NC(=O)c1ccccc1	LMNA splice mod inconclusive (no result: HTT cytoprotect)
N#CCC(=O)Nc1cc(C(F)(F)F)ccc1N1CCOCC1	LMNA splice mod inconclusive (no result: HPGD block)
O=C(CN1C(=O)NC2(CCSC2)C1=O)NCc1ccccc1 (configuration not stated)	LMNA splice mod inconclusive (no result: HPGD block)
O=C(N/N=C/c1cn(-c2ccccc2)nc1-c1cccnc1)c1ccc(F)cc1	HTT cytoprotect inconclusive (no result: HPGD block)
CC12CCC(c3nnc(SCc4ccc(Cl)cc4)nc31)C2(C)C (configuration not stated)	LMNA splice mod inconclusive
COc1ccc(N(C(=O)CCl)C(C(=O)NCCc2ccccc2)c2cccs2)cc1 (configuration not stated)	HTT aggregate 2.2µM, LMNA splice mod inconclusive
COc1ccccc1-n1c(SCC(=O)N2CCCCC2)nc2cccnc21	HPGD block inconclusive, ALDH1A1 block inconclusive
CCOc1cc(C(=S)N2CCOCC2)ccc1OS(=O)(=O)c1ccccc1[N+](=O)[O-]	HPGD block 15.8µM, LMNA splice mod inconclusive (no result: HTT cytoprotect)
O=C(CCC(=O)c1ccccc1)NCCOc1ccccc1	none (no result: HPGD block)
c1ccc(CN=C2NN=C(c3ccccc3)CS2)cc1	ALDH1A1 block 22µM (no result: HPGD block)
Cc1ccc(C(=O)Nc2cc(C(C)C)c(O)c(C(C)C)c2)cc1	HTT aggregate 10µM, LMNA splice mod inconclusive (no result: HTT cytoprotect)
Cc1c(NC(=O)OCCNC(=O)COc2ccc(Cl)cc2Cl)sc(=S)n1C	LMNA splice mod inconclusive
Cc1ccc(Cn2ncc(Cl)c(Cl)c2=O)cc1	ALDH1A1 block 25.1µM, HTT aggregate inconclusive
Cc1ccc(-n2c(N)c(C(=O)NCc3ccco3)sc2=S)cc1	HPGD block inconclusive, ALDH1A1 block inconclusive
O=C(O)c1ccccc1CSc1nc2ccccc2o1	none
Fc1ccc(-c2nnc3sc(C4COc5ccccc5O4)nn23)cc1 (configuration not stated)	HPGD block 28µM, LMNA splice mod inconclusive
NC(=O)C[C@@H]1N[C@]2(C(=O)Nc3ccccc32)[C@@H]2C(=O)N(C3CCCCC3)C(=O)[C@H]12	none
COc1ccc(S(=O)(=O)N2CCN(CC(=O)Nc3ccc(C)c(F)c3)CC2)cc1	ALDH1A1 block 10µM
COc1cc(C2NC(=S)NC(c3ccccc3)=C2C(C)=O)ccc1O (configuration not stated)	ALDH1A1 block inconclusive (no result: KinaseGlo FLuc, HPGD block, LMNA splice mod)
COC(=O)c1sccc1NC(=O)CSc1nnnn1-c1ccccc1F	ALDH1A1 block 14µM, LMNA splice mod inconclusive
Cc1cc(N2CCN(C(c3ccccc3)c3ccccc3)CC2)n2ncnc2n1	ALDH1A1 block inconclusive, LMNA splice mod inconclusive
CC(=O)c1cc(CC=C(C)C)c(O)cc1O	HPGD block 13µM, HTT aggregate inconclusive
CCn1c(N)c(C(=O)NCC2CCCO2)sc1=S (configuration not stated)	HPGD block 6.3µM, ALDH1A1 block 8.9µM
COC(=O)c1sccc1NC(=S)NCc1ccc(Cl)cc1	none (no result: KinaseGlo FLuc, HPGD block, ALDH1A1 block, LMNA splice mod)
Cc1ccc(NNS(=O)(=O)c2ccc(C)cc2)cc1	HPGD block 4µM, ALDH1A1 block 6.3µM
CCCOc1ccc(N2C(=O)CC(SC(=NC)Nc3ccc(F)cc3)C2=O)cc1 (configuration not stated)	none
CCN(CC)COC(=S)S	HPGD block 3.2µM, ALDH1A1 block 2.8µM (no result: HTT aggregate, LMNA splice mod)
CCn1c(C)nc2cc(C(N)=O)ccc21	none (no result: KinaseGlo FLuc, HPGD block, ALDH1A1 block, LMNA splice mod)
CN1CCCCCC1=NC1=C(C#N)CCCC1	LMNA splice mod inconclusive
COc1ccc(OCc2nn3c(-c4cccc(OC)c4)nnc3s2)cc1	HPGD block inconclusive
CCN1C(=O)C(CC(=O)Nc2ccc(OC)cc2)N(CCc2ccc(OC)cc2)C1=S (configuration not stated)	ALDH1A1 block 2.24µM, HTT aggregate inconclusive (no result: HPGD block)
O=Cc1cn(CC(=O)N2CCc3ccccc32)c2ccccc12	ALDH1A1 block 18µM (no result: HPGD block)
Cc1ccc(SCC(=O)NN=C2CCN(C)CC2)cc1	ALDH1A1 block inconclusive (no result: HPGD block, LMNA splice mod)
O=[N+]([O-])c1ccc([N+](=O)[O-])c(Nc2ccc(N3CCOCC3)cc2)c1	none (no result: HPGD block)
CCCCNc1nc(C)nc2c1nc(-c1ccccc1)n2CCCN(CC)CC	HPGD block inconclusive, ALDH1A1 block inconclusive (no result: HTT aggregate, LMNA splice mod)
O=C1Nc2ccccc2S/C1=C/NCc1ccccc1Cl	ALDH1A1 block 4.5µM (no result: HPGD block)
CCC(CC)NC(=O)CO/N=C/c1ccccc1OC(F)F	HPGD block 20µM, LMNA splice mod inconclusive
CC1=NN(c2ccc(Cl)cc2)C(=O)/C1=C\c1cccn1-c1ccc(S(N)(=O)=O)cc1	HTT aggregate inconclusive
Cc1ccc(C(=O)Oc2oc(-c3ccco3)nc2C=Nc2ccc(Cl)cc2)cc1	HPGD block 6.3µM, ALDH1A1 block inconclusive
CC1=C(\C=C/C(C)=C/C=C\C(C)=C\CO)C(C)(C)CCC1	none (no result: KinaseGlo FLuc, HPGD block, ALDH1A1 block, HTT aggregate, LMNA splice mod)
COc1ccc(-c2c(-c3ccc(OCC(=O)NN)cc3O)n[nH]c2C(F)(F)F)cc1	ALDH1A1 block 12.6µM
Cc1occc1C(=O)NCCCCc1ccccc1	HPGD block 20µM, ALDH1A1 block 18µM
COC(=O)c1ccc(CSc2nc(-c3ccccc3)cs2)o1	none
